EPAC1 ag = qHTS for Agonist of cAMP-regulated guanine nucleotide exchange factor 3 (EPAC1): primary screen; Rap guanine nucleotide exchange factor 3 (Homo sapiens), O95398; AID 720707, 2013; Potency, µM (titrated, usually from 154 µM), for the others: top-dose activation, usual class: activators; EPAC1 agonist qHTS, biochemical assay; response scale: 100% = response to 6.5 mM cAMP; 360,000 compounds, 0.073% hits; note: nearly all actives have a fitted effect of over 60% in size
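Compounds were pinned as a concentration titration into mixtures of EPAC1 (100 nM), BODIPY-GDP-loaded Rap1B (250 nM) and GDP (50 uM). After 5 min at room temperature, fluorescence was followed for 30 min; activity was scaled to 6.5 mM cAMP.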
EPAC2 ag = qHTS for Agonist of cAMP-regulated guanine nucleotide exchange factor 4 (EPAC2): primary screen; 360,000 compounds, 0.079% hits; AID 720711, 2013; EPAC2 activation, biochemical qHTS; response scale: 100% = 6.5 mM cAMP response; Potency, µM (doses to about 154 µM), for inactives: at the highest dose activation, hits mostly activators; note: nearly all actives have a fitted effect of over 50% in size
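EPAC2 (100 nM) mixed with Rap1B loaded with BODIPY-GDP (250 nM) plus 50 uM unlabeled GDP; compounds pinned in, 5 min RT, then read every 5 min for 30 min (ex 480, em 540 nm). Normalized to cAMP control.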
HEK293 tox = qHTS of GLP-1 Receptor Inverse Agonists: Cytotox Screen. HEK293 cAMP-luciferase reporter cells, luminescence, 24 h. Potency, µM (titrated, usually from 38.3 µM), for the others: top-dose activity change, negative = inhibition, actives largely listed as inhibitors. 410,000 compounds, 0.13% hits;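 note: loss of luciferase light is scored as toxicity; % is set by controls: 0 for no effect and ±100 for the full control effect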
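Here, cytotoxicity is scored as loss of luminescence. The MLSMR collection was tested on cells seeded in medium containing 10% Nu serum, with a 24 hr compound exposure preceded by 12 hours of culture.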
EPAC1 antagonist = qHTS for Antagonist of cAMP-regulated guanine nucleotide exchange factor 3 (EPAC1): primary screen | EPAC1 GEF assay, Rap1b-BODIPY-GDP exchange fluorescence | Potency, µM (titrated, usually from 115 µM), inactives show at the top dose activity change, negative = inhibition, hits mostly inhibitors | 360,000 compounds, 0.14% hits | AID 720709, 2013;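 note: plate controls were vehicle for no effect and positive control for full effect; nearly all actives have a fitted effect of over 50% in size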
USP1-UAF1 inh = Inhibitors of USP1/UAF1: Primary Screen. Ubiquitin carboxyl-terminal hydrolase 1 (Homo sapiens), O94782. recombinant USP1/UAF1, Ub-Rhodamine cleavage fluorescence. Potency, µM (titrated, usually from 57.1 µM), for the others: at the top dose activity change, negative = inhibition, actives largely listed as inhibitors. 390,000 compounds, 0.23% hits. AID 743255, 2014; note: % is set by controls: 0 for no effect and ±100 for the full control effect; nearly all actives have a fitted effect of over 60% in size
Target sequence (O94782 whole entry, looked up): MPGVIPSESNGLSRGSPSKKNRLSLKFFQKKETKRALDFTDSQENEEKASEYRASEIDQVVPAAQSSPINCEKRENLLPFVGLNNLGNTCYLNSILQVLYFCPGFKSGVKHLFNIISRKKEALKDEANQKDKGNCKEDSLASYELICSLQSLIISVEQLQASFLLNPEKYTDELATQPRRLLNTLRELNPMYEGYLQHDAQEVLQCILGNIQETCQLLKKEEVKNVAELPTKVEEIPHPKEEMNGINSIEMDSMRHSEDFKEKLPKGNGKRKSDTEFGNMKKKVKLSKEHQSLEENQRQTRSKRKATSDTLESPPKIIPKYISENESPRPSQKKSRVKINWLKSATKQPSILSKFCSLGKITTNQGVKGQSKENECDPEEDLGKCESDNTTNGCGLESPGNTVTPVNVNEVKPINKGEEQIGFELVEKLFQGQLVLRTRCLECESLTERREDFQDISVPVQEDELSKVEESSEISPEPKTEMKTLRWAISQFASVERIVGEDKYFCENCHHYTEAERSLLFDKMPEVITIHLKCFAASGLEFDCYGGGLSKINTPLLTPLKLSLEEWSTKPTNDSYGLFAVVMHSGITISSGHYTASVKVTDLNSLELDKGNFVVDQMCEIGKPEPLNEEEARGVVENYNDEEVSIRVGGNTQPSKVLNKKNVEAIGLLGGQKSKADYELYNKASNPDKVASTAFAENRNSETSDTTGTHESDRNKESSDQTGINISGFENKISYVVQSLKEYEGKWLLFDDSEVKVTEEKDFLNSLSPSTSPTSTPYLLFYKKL
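1 nM enzyme complex + cpd, 15 min RT; start with Ub-Rho 150nM final; kinetic fluorescence ex 480/em 540, 6 reads q60 s. Buffer 50mM HEPES pH 7.8, 0.5mM EDTA, 0.1 mg/ml BSA, 1mM TCEP, 0.01% Tween-20.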
EPAC2 antag = qHTS for Antagonist of cAMP-regulated guanine nucleotide exchange factor 2 (EPAC2): primary screen | Potency, µM (titrated, usually from 114 µM), for the others: at the top dose activity, negative = inhibition, actives largely listed as inhibitors | EPAC2 GEF exchange of Rap1B-BODIPY-GDP, fluorescence | 360,000 compounds, 0.18% hits; note: % is set by controls: 0 for no effect and ±100 for the full control effect; nearly all actives have a fitted effect of over 45% in size
The depositor's hits bear a star; ? = inconclusive; / = no result shown; [ ] = another dose, or the depositor's remark. In the library only some 0.55% were active in any assay of this set; here they are far more common. Calls come from the whole dose curve; as a rule, active = well fitted curve in the direction sought with a large enough effect; inconclusive = small, poorly fitted or top-dose-only effect, or another doubt; inactive = no such curve, though single readings can be large; an effect the other way counts as inactive or inconclusive. Potency is the fitted concentration of half-maximal effect.

SMILES	EPAC1 ag	EPAC2 ag	HEK293 tox	EPAC1 antagonist	USP1-UAF1 inh	EPAC2 antag
COc1cc(/C=N/NC(=O)C(Cc2c[nH]c3ccccc23)NC(=O)OCc2ccccc2)cc([N+](=O)[O-])c1O (centres undefined)	-5.8%	-14.4%	-4.8%	79.4µM*	?	-16.0%
COc1cc(CCc2ccccc2)c(C(=O)O)c(O)c1CC=C(C)C	-17.4%	-19.9%	-10.9%	?	-20.3%	35.5µM*
COc1ccccc1C=NN=C(NN=Cc1ccccc1OC)NN=Cc1ccccc1OC	13.4%	7.5%	5.01µM*	-1.9%	-19.2%	-2.3%
COC(=O)CCC(=O)OC1(C)C(=O)C2=CN(c3ccccc3)C(c3ccc(OC)cc3)=CC2=C(Br)C1=O (centres undefined)	7.3%	-3.4%	-6.6%	-8.2%	?	-1.4%
O=S(=O)(Nc1ccccc1-c1ccccc1)c1ccccc1	12.1%	17.1%	2.2%	-18.5%	?	50.1µM*
CCCCc1c(-c2ccccc2F)ncn1CCc1ccccc1OC	-7.3%	16.5%	-9.6%	-14.5%	/	42.3µM*
Cc1ccc(S(=O)(=O)c2nnn3c2nc(Nc2ccc(C(C)C)cc2)c2sccc23)cc1C	/	/	0.6%	/	6.8%	/
O=C(O)C(c1ccccc1)N1C(=O)/C(=C\c2ccc(-c3ccccc3Cl)o2)SC1=S (centres undefined)	-131.3%	112µM*	-7.3%	42.0%	?	90.5%
CCOC(=O)c1cnc(-n2nc(C)cc2C)nc1NC1CCCCC1	2.2%	8.4%	1µM*	-24.8%	-4.5%	-21.7%
O=C(CCN1C(=O)S/C(=C\c2ccccc2)C1=O)Nc1ccc(S(=O)(=O)Nc2nccs2)cc1	-3.0%	9.0%	-18.8%	?	-10.0%	-23.4%
O=C(NCc1ccco1)c1cccc2c1C(=O)c1ccc(N3CCC(Cc4ccccc4)CC3)cc1S2(=O)=O	2.3%	-35.0%	66.7%	27.5%	28.2µM*	17.6%
O=C(C=Cc1ccccc1)c1c[nH]c2ccccc2c1=O	0.4%	3.8%	?	79.4µM*	-11.9%	-0.7%
Cc1ccc(-n2ncc3c(NCCc4ccccc4)ncnc32)cc1	/	/	-8.6%	/	-3.5%	/
Cn1nc(-c2ccccc2)c2nc3ccccc3nc21	9.5%	100µM*	120.6%	9.7%	?	291.3%
Cc1ccc([C@@H]2CC=C(C(=O)O)[C@H](c3ccc(F)cc3)N2S(=O)(=O)c2ccc(C)cc2)cc1	7.2%	15.0%	-11.1%	3.7%	-16.3%	-1.9%
Cc1ccc(NC(=O)C2(c3cccs3)CCOCC2)cc1Cl	/	/	2.8%	/	-27.2%	/
CC(C)(C)NC(=O)NC(=O)CN1CCN(S(=O)(=O)c2ccc3c(c2)CCCC3)CC1	56.2µM*	-2.0%	0.5%	-9.4%	-20.1%	-12.3%
O=C(O)c1ccccc1-c1ccc(/C=C2\SC(=O)N(c3ccccc3)C2=O)o1	2.6%	-4.8%	-1.3%	2.8%	-15.9%	-22.1%
COc1cccc(OC)c1-c1nn2c(-c3cc(-c4ccccc4)n[nH]3)nnc2s1	?	?	?	39.8µM*	?	11.2µM*
CC(C)(C)OC(=O)N1CCC(c2c(C(=O)N3CCN(c4ccccc4F)CC3)cnn2C(C)(C)C)CC1	/	/	-0.8%	/	4.6%	/
O=C(Nc1cccc(Cl)c1)N(Cc1nc2ccccc2c(=O)[nH]1)Cc1cccs1	89.1µM*	2.4%	4.8%	-4.8%	-24.3%	-1.7%
COC(=O)c1cc2sc(Cl)cc2n1Cc1c(C)cc(C)cc1C	/	/	3.3%	/	-14.4%	/
CCCCn1c(NC(=O)c2ccccc2Cl)c(C#N)c2nc3ccccc3nc21	-1.4%	-1.8%	464.7%	?	14.1µM*	?
